Where “and” joins values, the source holds several entries; their conditions need not be identical. Equal entries are not always repeated. Calls of active or inactive are those of the source. Unless noted, no stated cut-off is given here; in the data, active means inhibition above about 83%; inactive means the rest.
Assay: growth inhibition, single agents and combos, HTB85, cell-based, BGB or cisplatin IC20 combos, synergistic combos for chromothripsis tumors (AID 1671453);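 further: cells exposed for 96 hours before readout; 0% = vehicle DMSO and 100% = high DMSO killing control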
Details: HTB85 osteosarcoma cells, drug combinations, single agent, at 5 µM, stronger effect = higher value

| Compound | inhibition |
| --- | --- |
| O=C(O)P(=O)(O)O | -25.8% |
| C[C@H]1COc2c(C3(N)CC3)c(F)cc3c(=O)c(C(=O)O)cn1c23 | 3.14% |
| Nc1nc2c(ncn2CCC(CO)CO)c(=O)[nH]1 | -16.3% and 0.079% |
| CN(C)/N=N/c1nc[nH]c1C(N)=O | -8.44% and -20.4% |
| CC1CCc2cc(F)cc3c(=O)c(C(=O)O)cn1c23 (stereo not given) | -1.52% and 15.2% |
| CCN1CCN(c2cc3c(cc2F)c(=O)c(C(=O)O)cn3C2CC2)CC1 | -31.7% |

Assay: growth inhibition, single agents and combos, CRL2098, cell-based, BGB or cisplatin IC20 combos, synergistic combos for chromothripsis tumors (AID 1671454; in the data active means inhibition above about 80%;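 further: cells exposed for 96 h before readout; 0% = vehicle DMSO and 100% = killing by high DMSO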)
Details: CRL2098 osteosarcoma cells, drug combinations, at 0.5 µM, stronger effect = higher value

| Compound | inhibition |
| --- | --- |
| O=C(O)P(=O)(O)O | -107% (inactive) |
| C[C@H]1COc2c(C3(N)CC3)c(F)cc3c(=O)c(C(=O)O)cn1c23 | -44.1% (inactive) |
| Nc1nc2c(ncn2CCC(CO)CO)c(=O)[nH]1 | -37% (inactive) and -44.9% (inactive) |
| CN(C)/N=N/c1nc[nH]c1C(N)=O | -3.56% (inactive) and -92.1% (inactive) |
| CC1CCc2cc(F)cc3c(=O)c(C(=O)O)cn1c23 (stereo not given) | -7.35% (inactive) and -5.05% (inactive) |
| CCN1CCN(c2cc3c(cc2F)c(=O)c(C(=O)O)cn3C2CC2)CC1 | -28.3% (inactive) |

Same assay, conditions: CRL2098 osteosarcoma cells, drug combinations, measured here: combination with BGB at IC20, at 0.5 µM, stronger effect = higher value

| Compound | inhibition |
| --- | --- |
| O=C(O)P(=O)(O)O | -77.3% |
| C[C@H]1COc2c(C3(N)CC3)c(F)cc3c(=O)c(C(=O)O)cn1c23 | -27.6% |
| Nc1nc2c(ncn2CCC(CO)CO)c(=O)[nH]1 | -37.8% and -1.8% |
| CN(C)/N=N/c1nc[nH]c1C(N)=O | -50.1% and -47.1% |
| CC1CCc2cc(F)cc3c(=O)c(C(=O)O)cn1c23 (stereo not given) | 15.7% and -0.776% |
| CCN1CCN(c2cc3c(cc2F)c(=O)c(C(=O)O)cn3C2CC2)CC1 | -35.5% |

Same assay, conditions: CRL2098 osteosarcoma cells, drug combinations, measured here: combination with cisplatin at IC20, at 0.5 µM, stronger effect = higher value

| Compound | inhibition |
| --- | --- |
| O=C(O)P(=O)(O)O | -148% |
| C[C@H]1COc2c(C3(N)CC3)c(F)cc3c(=O)c(C(=O)O)cn1c23 | -41.6% |
| Nc1nc2c(ncn2CCC(CO)CO)c(=O)[nH]1 | -13.5% and -79.6% |
| CN(C)/N=N/c1nc[nH]c1C(N)=O | 34.4% and -173% |
| CC1CCc2cc(F)cc3c(=O)c(C(=O)O)cn1c23 (stereo not given) | -17.1% and 17.1% |
| CCN1CCN(c2cc3c(cc2F)c(=O)c(C(=O)O)cn3C2CC2)CC1 | -26.8% |

Assay: growth inhibition, single agents and combos, HD-MB03, cell-based, BGB or cisplatin IC20 combos, synergistic combos for chromothripsis tumors (AID 1671455);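 further: 0% = vehicle DMSO and 100% = high DMSO as cytotoxic control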
Details: HD-MB03 medulloblastoma cells, at 0.5 µM, stronger effect = higher value

| Compound | inhibition |
| --- | --- |
| O=C(O)P(=O)(O)O | -14.1% (inactive) |
| C[C@H]1COc2c(C3(N)CC3)c(F)cc3c(=O)c(C(=O)O)cn1c23 | -8.87% (inactive) |
| Nc1nc2c(ncn2CCC(CO)CO)c(=O)[nH]1 | -6.81% (inactive) and 1.52% (inactive) |
| CN(C)/N=N/c1nc[nH]c1C(N)=O | 0.8% (inactive) and -6.95% (inactive) |
| CC1CCc2cc(F)cc3c(=O)c(C(=O)O)cn1c23 (stereo not given) | -4.42% (inactive) and 1.31% (inactive) |
| CCN1CCN(c2cc3c(cc2F)c(=O)c(C(=O)O)cn3C2CC2)CC1 | -4.62% (inactive) |

Source: PubChem BioAssay
